High-throughput results (PubChem)
Avidin fluor: compound fluoresces at 488/530 nm on avidin beads; AID 1775; compound fluorescence 488/530 nm, flow cytometry; active compounds read high; hit rate 0.38% among 220,000; fluorescence (KMESF) at 10 µM; in the data active = fluorescence above about 47
RGS7-Gao: regulators of human RGS7-Galphao interaction | binding response (% of control), % at 10 µM | hit rate 0.35% among 220,000 | Multiplexed bead flow cytometry, RGS7-Galphao binding; actives lie on both sides | P09471; in the data active = binding response below about 49% or above about 150%; inconclusive = no clear call, values can overlap the other calls; inactive = in between;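 note: fluorescent Galphao held in activated GDP-AlF4 state binding bead-coupled RGS7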
Target sequence (P09471 whole entry, looked up): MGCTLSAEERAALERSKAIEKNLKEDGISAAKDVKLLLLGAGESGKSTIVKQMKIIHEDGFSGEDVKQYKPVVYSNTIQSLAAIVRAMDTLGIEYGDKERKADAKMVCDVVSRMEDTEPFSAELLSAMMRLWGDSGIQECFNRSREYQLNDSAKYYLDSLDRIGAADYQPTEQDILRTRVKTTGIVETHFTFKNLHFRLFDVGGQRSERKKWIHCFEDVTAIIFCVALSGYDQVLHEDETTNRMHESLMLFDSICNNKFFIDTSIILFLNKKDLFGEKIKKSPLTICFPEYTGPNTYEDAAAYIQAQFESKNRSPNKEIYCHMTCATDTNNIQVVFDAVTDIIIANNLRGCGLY
RGS8-Gao reg: modulates binding of RGS8 to human Galphao; P09471; multiplexed bead flow cytometry; actives lie on both sides; response (percent of control binding), % at 10 µM; hit rate 0.34% among 220,000; in the data active = response below about 60% or above about 140%; inactive = in between;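 note: Galphao activated as the GDP aluminium fluoride complex binding bead-coupled RGS8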
RGS4-Gao reg: modulates binding of RGS4 to human Galphao | binding response (% of control), % at 10 µM | hit rate 0.33% among 220,000 | P09471 | AID 1415 | Multiplexed bead flow cytometry; actives lie on both sides; in the data active = binding response below about 49% or above about 150%; inactive = in between;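 note: fluorescent Galphao activated with aluminum fluoride binding bead-coupled RGS4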
GSH fluor: GSH bead compound fluorescence profile | hit rate 0.25% among 190,000 | fluorescence (KMESF) at 10 µM | GSH beads flow cytometry, compound fluorescence 488/530 nm; active compounds read high; in the data active = fluorescence above about 89;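 note: glutathione beads carrying GST-tagged Bcl family fusion proteins plus one bare bead set; values are compound well signal with DMSO vehicle wells as background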
RGS16-Gao: RGS16-Galphao interaction regulator (human); bead-based flow cytometry RGS16-Galphao binding, fluorescence; actives lie on both sides; hit rate 0.38% among 220,000; AID 1441; binding response (% of control), % at 10 µM;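 note: Galphao activated by GDP with aluminum fluoride before binding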
Target sequence (O15492 whole entry, looked up): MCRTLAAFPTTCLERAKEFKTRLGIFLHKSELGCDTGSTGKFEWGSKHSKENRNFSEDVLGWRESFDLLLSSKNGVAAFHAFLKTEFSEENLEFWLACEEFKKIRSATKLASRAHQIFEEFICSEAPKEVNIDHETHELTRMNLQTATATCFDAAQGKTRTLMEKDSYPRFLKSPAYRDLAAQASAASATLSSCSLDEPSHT
Target sequence (P09471 whole entry, looked up): as the sequence (P09471 whole entry, looked up) above
RGS-Gao: regulators of human RGS4-Galphao interaction; shares compounds with RGS16-Gao; multiplexed bead flow cytometry, RGS–Galpha-o binding; RGS4–Galpha-o binding response, % at 10 µM; hit rate 99% among 1,600; AID 1504;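 note: fluorescently labeled Galpha-o bound to GDP with aluminium fluoride binding biotinylated RGS beads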
Avidin counter: biotin-avidin bead binding disruption counter-screen; shares compounds with RGS16-Gao; streptavidin beads, fluorescein-biotin binding, flow cytometry; inhibition, % at 10 µM; 1,700 tested, under 10 active; AID 1783;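 active = inhibition above 50%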;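 note: median green fluorescence of gated singlet beads compared with DMSO control wells; 0% = DMSO wells and 100% = complete loss of bead fluorescence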
RGS8-Gao single: RGS8-Galphao interaction regulation, single point confirmation. shares compounds with RGS16-Gao. bead-based flow cytometry RGS8-Galphao binding, fluorescence; actives lie on both sides. binding response (% of control), % at 10 µM. hit rate 3% among 1,700. AID 1836; in the data active = binding response below about 72% or above about 130%; inactive = in between;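 note: Galphao activated as GDP AlF4 complex before binding bead RGS8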
RGS7-Gao confirm: confirmation of regulators of human RGS7-Galphao interaction | shares compounds with RGS16-Gao | bead-based flow cytometry RGS7-Galphao binding; actives lie on both sides | response (percent of control binding), % at 10 µM | hit rate 7.8% among 1,700; in the data active = response below about 75% or above about 130%; inactive = in between;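 note: fluorescent Galphao activated with GDP and aluminum fluoride binding bead-coupled RGS7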
RGS16-Gao conf: confirmation of regulators of human RGS16-Galphao interaction. shares compounds with RGS16-Gao. bead-based flow cytometry, RGS16-Galphao binding; actives lie on both sides. response (% of control binding), % at 10 µM. hit rate 4% among 1,700; in the data active = response below about 74% or above about 130%; inactive = in between;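 note: Galphao activated as the GDP aluminium fluoride complex binding bead-coupled RGS16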
RGS4-Gao confirm: RGS4-Galphao interaction regulation, single point confirmation | shares compounds with RGS16-Gao | RGS4-Galphao binding, multiplexed bead flow cytometry; actives lie on both sides | binding response (% of control), % at 10 µM | hit rate 4% among 1,700 | AID 1840; in the data active = binding response below about 74% or above about 130%; inactive = in between
RGS19-Gao conf: confirmation of regulators of human RGS19-Galphao interaction; shares compounds with RGS16-Gao; bead-based flow cytometry RGS19-Galphao binding; actives lie on both sides; response (percent of control binding), % at 10 µM; hit rate 5% among 1,700; AID 1841; in the data active = response below about 50% or above about 160%; inactive = in between;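 note: 100% = no compound control and 0% = blank background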
* marks the source's active call; other numbers are inactive results; i = inactive; ? = inconclusive; nt = not tested or not shown; [ ] = dose if it differs, or a comment. Shown are actives, neighbours in structure and some others; about 1.2% of the full set was active somewhere. Unless noted, the rule behind the calls is not given here.

SMILES	Avidin fluor	RGS7-Gao	RGS8-Gao reg	RGS4-Gao reg	GSH fluor	RGS16-Gao	RGS-Gao	Avidin counter	RGS8-Gao single	RGS7-Gao confirm	RGS16-Gao conf	RGS4-Gao confirm	RGS19-Gao conf
C=CCN(C(=O)Nc1ccc(F)cc1)C1CC(=O)N(c2ccc(OC)cc2)C1=O (stereo not given)	6	125	158*[activator]	134	8	350	134*	0	98	103	101	105	104
CC(C)CC(c1nnnn1Cc1ccc(F)cc1)N1CCC(C(N)=O)CC1 (stereo not given)	22	101	105	101	13	108	nt	nt	nt	nt	nt	nt	nt
Cc1ccc(C)n1-c1cccc(C(=O)O)c1	2	22*	49*	84	7	91	84*	nt	nt	nt	nt	nt	nt
CC(=O)Oc1ccc2c(=O)c(Oc3ccccc3)c(C)oc2c1OC(C)=O	3	43*	54*	49*	21	-3	nt	-1	96	94	94	95	93
N=C1c2ccccc2CN1NC(=O)c1cccc(S(=O)(=O)N2CCOCC2)c1	10	114	126	116	12	236*[activator]	116*	2	108	165*[activator]	126*[activator]	127*[activator]	324*[activator]
CCC1(C(=O)OC)NC(c2cccc(F)c2)C2C(=O)N(C)C(=O)C21 (stereo not given)	23	103	101	100	17	104	nt	nt	nt	nt	nt	nt	nt
Cc1noc(C)c1C(=O)N1CCN(CCc2ccccc2)CC1	9	102	99	104	46	103	nt	nt	nt	nt	nt	nt	nt
O=C(CC1SC(=NCC2CCCO2)NC1=O)Nc1cccc2ccccc12 (stereo not given)	-5	-5.8*	6.6*	11*	9	-12*	nt	0	100	98	97	97	106
COc1ccc(N2CCN(C(=O)c3ccc(COc4ccc5c(C)cc(=O)oc5c4)cc3)CC2)cc1	84*	158*[activator]	99	180*[activator]	24	100	nt	-1	102	98	102	100	95
O=C(NCC1CCCO1)c1ccc(S(=O)(=O)N2CCC(c3nc4ccc(Cl)cc4[nH]3)CC2)cc1 (stereo not given)	21	102	104	104	14	109	nt	nt	nt	nt	nt	nt	nt
Cc1ccc2c(CC(=O)O)coc2c1	15	106	102	103	24	106	nt	nt	nt	nt	nt	nt	nt
CCOC(=O)N=Nc1c(O)n(C)c2ccccc12	121*	186*[activator]	97	137	17	93	137*	1	100	66*	92	72*	102
NNc1cc([N+](=O)[O-])cc2c1C(=O)N(Cc1ccccc1)S2=O (stereo not given)	27	100	97	100	56	96	nt	nt	nt	nt	nt	nt	nt
Cc1sc2cc3c(c(C(=O)c4ccccc4)[n+]2c1C)-c1cccc2cccc-3c12	5	110	99	108	8	100	nt	nt	nt	nt	nt	nt	nt
C/C(=N\NC(=O)Cc1cccn1C)c1ccc2ccccc2c1	1	36*	36*	68	9	53	68*	1	102	101	103	103	126
CCCCc1ccc(NC(=O)CN2NS(=O)(=O)c3ccccc3C2=O)cc1	5	88	81	87	12	-6.9*	87*	nt	nt	nt	nt	nt	nt
Cc1nc(SCc2nc3ccccc3[nH]2)c2oc3ccccc3c2n1	133*	167*[activator]	102	128	19	129	128*	nt	nt	nt	nt	nt	nt
Cc1cc(N)ccc1N1CCCC1	1	50	54*	58	0	39	58*	nt	nt	nt	nt	nt	nt
Cc1ccc(C)c(NC(=S)c2ccc3ccccc3n2)c1	-5	8.0*	15*	19*	12	2.2*	nt	0	100	82	96	86	80
CC(C)OCC(O)CS(=O)(=O)Cc1ccccc1 (stereo not given)	8	79	73	68	9	-90*	68*	1	99	103	102	102	90
Cc1cccc(C(=O)N[C@H](C(=O)Nc2cccc(S(=O)(=O)N3CCCC3)c2)C(C)C)c1	16	?	103	109	nt	110	nt	nt	nt	nt	nt	nt	nt
CCOC(=O)N1CCN(C(=O)C2CCN(C(=O)c3cc(OC)cc(OC)c3)CC2)CC1	6	130	134	123	9	205*[activator]	123*	1	101	100	101	100	112
c1ccc(Cn2c(CNc3nc4ccccc4n3CCN3CCOCC3)nc3ccccc32)cc1	11	98	103	103	27	103	nt	nt	nt	nt	nt	nt	nt
Cc1ccc(OCC(=O)O/N=C(\N)Cc2ccc(Cl)cc2)cc1	27	96	102	99	24	98	nt	nt	nt	nt	nt	nt	nt
N/C(CN1CCCCC1)=N\S(=O)(=O)c1cc(Cl)cc(Cl)c1	4	?	96	94	nt	94	nt	nt	nt	nt	nt	nt	nt
SMILES	Avidin fluor	RGS7-Gao	RGS8-Gao reg	RGS4-Gao reg	GSH fluor	RGS16-Gao	RGS-Gao	Avidin counter	RGS8-Gao single	RGS7-Gao confirm	RGS16-Gao conf	RGS4-Gao confirm	RGS19-Gao conf
Cc1cc(F)ccc1NCc1cc2c(cc1[N+](=O)[O-])OCO2	2	88	89	84	63	-41*	84*	1	88	85	87	88	95
CCOc1ccc(NC(=O)Cn2sc3nc(C)cc(C)c3c2=O)cc1	3	?	82	98	nt	41	nt	nt	nt	nt	nt	nt	nt
O=C(CN1CCCCC1)Nc1ccccc1-c1ccccc1	4	125	159*[activator]	144	48	i	144*	-2	101	101	100	101	101
Cc1nnc(SCC(=O)NC(=O)NCc2ccco2)s1	15	?	101	99	10	101	nt	nt	nt	nt	nt	nt	nt
COc1ccc(NC(=O)COC(=O)CC2CC3CCC2C3)c([N+](=O)[O-])c1 (stereo not given)	15	100	99	96	16	98	nt	nt	nt	nt	nt	nt	nt
Cc1nnc(SCC(=O)Nc2cc(C(C)(C)C)nn2-c2ccccc2)s1	11	104	103	101	6	112	nt	nt	nt	nt	nt	nt	nt
O=C1NC(=O)/C(=C\c2ccc(OCc3cccc(C(=O)O)c3)c(Cl)c2)N1	7	93	97	97	15	96	nt	nt	nt	nt	nt	nt	nt
COc1cc(/C=N/Nc2nc3ccccc3s2)cc([N+](=O)[O-])c1O	nt	nt	nt	nt	nt	nt	nt	-3	96	96	95	101	91
